Measured values published in PubChem BioAssay (NCI).
The panel holds about 83,000 compounds, 20% with a hit somewhere; the sample as a whole holds those more often.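 How to read the values: 0–100, growth inhibition (40 = 60% inhibited); 0, no net growth; -100 to 0, cell death (-40 = 40% of starting cells died; -100 = all dead).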 The source made the active and inactive calls. Rule for the calls: active = growth percent below 10; inactive = the rest.

Each compound was assayed on MDA-MB-468 breast (assay: NCI-60 one-dose screen, 48 h (100 = growth as untreated, 0 = no growth, -100 = all killed)). Conditions: 10 µM unless noted.
In the case of `N#CC1c2ccccc2C=CN1C(=O)c1ccc(N(CCCl)CCCl)cc1` (stereo not given), the growth is reported as 79.7% (inactive).
In the case of `CC1=C(SCCC(=O)OCC(=O)NCCC[Te]c2ccccc2)C(=O)c2ccccc2C1=O`, the growth is reported as 9.39% (active).
In the case of `COc1cc2c(c(OC)c1OC)-c1ccc([O-])c(=O)cc1[C@@H](NC(C)=O)CC2.COc1cc2c(c(OC)c1OC)-c1ccc([O-])c(=O)cc1[C@@H](NC(C)=O)CC2.[Cu+2]`, the growth is reported as 2.02% (active).
In the case of `CCOP(=O)(Nc1ccc2c(c1)/C(=N/NC(N)=S)c1ccccc1-2)OCC`, the growth is reported as 86% (inactive).
With `C=CCCCN=C=S` the growth was 33.9% (inactive).
